Rows were chosen to be rich in hits. Some 21% of all compounds tested hit in one or more screens of this group.
Shiga inhibitor: inhibitors of Shiga toxin in Vero cells. Vero cells, Shiga toxin protein synthesis inhibition reporter. inhibition, % at 38.7 µM. hit rate 9.2% among 290,000; in the data active means inhibition mostly above about 28%, no sharp cut-off; inactive means mostly below about 43%; further: 0% is about no effect
Pf growth 96h: P. falciparum growth inhibition at 96 hour, primary screen for plastid delayed-death inhibitors. P. falciparum luciferase reporter growth, 96 h. Potency, µM (highest dose often 28.7 µM), without a hit: at the top dose activity change, negative = inhibition, usual class: inhibitors. hit rate 6.9% among 320,000; further: potency means the concentration at half of the fitted maximal effect; on the % scale 0 is the no-effect control and ±100 the full control effect
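P. falciparum expressing integrated firefly luciferase grown in erythrocytes (2% hematocrit, 0.05% parasitemia final) with compounds for 96 hours at 37 C, 5% CO2. Growth inhibition read as loss of luminescence after adding luciferase detection reagent.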
CHX counter: counter-screen hit for Shiga toxin inhibitors, cycloheximide. cell reporter, cycloheximide protein synthesis inhibition counterscreen. max response, %. hit rate 12% among 300,000. AID 2314; in the data active means max response mostly above about 13%, no sharp cut-off; inactive means mostly below about 14%; further: read at 38.3 µM for the half of the compounds with a filed dose; 0% is about no effect
Pf growth 48h: inhibits P. falciparum growth in the first generation, 48 h | P. falciparum luciferase growth in erythrocytes, 48 h | Potency, µM (series often up to 28.7 µM), without a hit: top-dose activity change, negative = inhibition, actives largely listed as inhibitors | hit rate 5.9% among 310,000 | AID 504832; further: potency means the concentration at half of the fitted maximal effect; on the % scale 0 is the no-effect control and ±100 the full control effect
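Parasite viability was followed by luminescence of a genomically integrated firefly luciferase. Cultures held 0.1% parasitemia at 2% hematocrit (final), incubated under 5% CO2 at 37 C.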
An asterisk follows results filed as active; [ ] = dose if it differs, or a comment. Unless noted, the call rests on the fitted dose curve; in most records, active means well fitted inhibition curve with a large enough effect; inconclusive means small, poorly fitted or top-dose-only effect, or another doubt; inactive means no such curve, though single readings can be large or run the other way.

What do the screens show for `COc1cc(OC)nc(Oc2ccc(N)c(C)c2)n1`?
Shiga inhibitor: -2; Pf growth 96h: -1%; CHX counter: 9; Pf growth 48h: 5%

Results for O=C(NNC(=O)c1cccs1)c1ccc2ccccc2c1 ?
Shiga inhibitor: 51*; Pf growth 96h: 1.7µM*; CHX counter: 29*; Pf growth 48h: 60%

Results for CC1(C)C2CC=C(/C=N/n3cnnc3)C1C2 (stereo not given) ?
Shiga inhibitor: -11; Pf growth 96h: 11%; CHX counter: -3; Pf growth 48h: 10%

What do the screens show for `O=C(COc1ccccc1)NCCSc1ccccc1`?
Shiga inhibitor: 40; Pf growth 96h: inconclusive; CHX counter: 14*; Pf growth 48h: 65%

Results for CCCC(=O)Nc1sc2c(c1C#N)CC(C)(C)NC2(C)C ?
Shiga inhibitor: -9; Pf growth 96h: 2.1µM*; CHX counter: -3; Pf growth 48h: 11%

How did CC(C)Cc1csc(NC(=O)c2ccc(Cl)cc2)c1C(=O)O do in these assays?
Shiga inhibitor: -6; Pf growth 96h: -14%; CHX counter: -2; Pf growth 48h: -1%

What do the screens show for `CC1=CCC(C(=O)O)C(C(=O)Nc2ccc(-c3nc4ccc(C)cc4s3)cc2)C1` (stereo not given)?
Shiga inhibitor: 104*; Pf growth 96h: inactive; CHX counter: 54*; Pf growth 48h: 243%

How did CC(/C=N/NC(=O)c1ccccc1F)c1ccccc1 (stereo not given) do in these assays?
Shiga inhibitor: 165*; Pf growth 96h: 9%; CHX counter: 30*; Pf growth 48h: 42%

How did COc1ccc(C(CNC(=O)c2cc3ccccc3cc2O)N2CCOCC2)cc1 (stereo not given) do in these assays?
Pf growth 96h: 10µM*; Pf growth 48h: 9.3µM*

Results for CN(C)S(=O)(=O)c1ccc(N2CCCC2)c(C(=O)NNC(=O)COc2cccc(F)c2)c1 ?
Pf growth 96h: 8%; Pf growth 48h: -8%

What do the screens show for `CCOC(=O)Cc1ccc2sc(-c3ccccc3)nc2c1`?
Shiga inhibitor: 31*; Pf growth 96h: 21%; CHX counter: 58*; Pf growth 48h: 136%

Results for O=C(O)c1sccc1OCc1ccccc1 ?
Shiga inhibitor: 7; Pf growth 96h: 13%; CHX counter: -4; Pf growth 48h: 4%

How did Cc1ccc2c(c1)nnn2C1CCN(CC(=O)NNC(=O)c2ccco2)CC1 do in these assays?
Shiga inhibitor: -9; Pf growth 96h: 27%; CHX counter: 2; Pf growth 48h: 0%

Results for Cc1ccc(NC(=O)c2ccc(N3CCCC3=O)cc2)cc1S(=O)(=O)N1CCCCC1 ?
Pf growth 96h: 0.37µM*; Pf growth 48h: inconclusive

What do the screens show for `CCCOc1cccc(-c2cc(C(=O)N/N=C/c3ccccn3)c3ccccc3n2)c1`?
Shiga inhibitor: 42*; Pf growth 96h: 9.3µM*; CHX counter: 21*; Pf growth 48h: 12µM*

What do the screens show for `CCOc1ccc(NC(=S)NN(C)C(=S)Nc2ccc(OCC)cc2)cc1`?
Shiga inhibitor: 2; Pf growth 96h: -3%; CHX counter: -1; Pf growth 48h: 11%

Results for CCOC(=O)Nc1ccc2c(COC(=O)CNS(=O)(=O)c3ccc(NC(C)=O)cc3)cc(=O)oc2c1 ?
Shiga inhibitor: 15; Pf growth 96h: 42%; CHX counter: 9; Pf growth 48h: 31%

How did Cc1cc(N2CCCCC2)nc2ccc(NC(=O)CCC(=O)NCCC(C)C)cc12 do in these assays?
Shiga inhibitor: 49*; Pf growth 96h: inconclusive; CHX counter: 35*

Results for CC(=O)NNc1nc(-c2ccc(C)cc2)cs1 ?
Shiga inhibitor: 71*; Pf growth 96h: -3%; CHX counter: 23*; Pf growth 48h: 0%

What do the screens show for `COc1cccc(C2Oc3ccccc3C3CC(c4cccs4)=NN32)c1` (stereo not given)?
Shiga inhibitor: 79*; Pf growth 96h: 36%; CHX counter: 51*; Pf growth 48h: 39%

What do the screens show for `Cc1cccc(C)c1Nc1ncnc2ccccc12`?
Shiga inhibitor: -5; Pf growth 96h: -78%; CHX counter: -2; Pf growth 48h: 0%

How did CCN(CC)c1ccc(/C=N/Nc2ccccc2)c(O)c1 do in these assays?
Shiga inhibitor: 29; Pf growth 96h: inconclusive; CHX counter: 23*; Pf growth 48h: inconclusive

How did CCC1C/C(=C\c2cccnc2)C(=O)/C(=C/c2cccnc2)C1 (stereo not given) do in these assays?
Shiga inhibitor: -3; Pf growth 96h: 21%; CHX counter: 38*; Pf growth 48h: 7.4µM*

Results for CN(CCOC(=O)c1cccc(F)c1)Cc1ccccc1 ?
Shiga inhibitor: -10; Pf growth 96h: 0%; CHX counter: 0; Pf growth 48h: -1%

What do the screens show for `CCCOc1cccc(C(=O)NCCCNC(=O)c2ccccn2)c1`?
Shiga inhibitor: 15; Pf growth 96h: 25%; CHX counter: -1; Pf growth 48h: 11%

How did COc1cccc(S(=O)(=O)Nc2ccc(C(=O)Nc3ccncc3)cc2)c1 do in these assays?
Shiga inhibitor: 9; Pf growth 96h: 8.3µM*; CHX counter: -4; Pf growth 48h: -24%

What do the screens show for `CC(C)(C)c1cnnn1-c1ccc(NC(=O)c2ccc3c(c2)OCO3)cc1`?
Shiga inhibitor: 28*; Pf growth 96h: -4%; CHX counter: 13*; Pf growth 48h: inconclusive

How did CCN(CC)Cc1c(O)ccc2c1O/C(=C\C=C\c1ccccc1)C2=O do in these assays?
Shiga inhibitor: 106*; Pf growth 96h: inconclusive; CHX counter: 16*; Pf growth 48h: inconclusive

How did Cc1ccc(SCCC(=O)N2CCCC2)cc1 do in these assays?
Shiga inhibitor: 86*; CHX counter: 43*; Pf growth 48h: 95%

How did COCCNC(=O)c1cc(-c2cccc(OC)c2)on1 do in these assays?
Shiga inhibitor: 74*; Pf growth 96h: 5%; CHX counter: 42*; Pf growth 48h: 232%

How did O=C(OCC(=O)N1CCCC1)c1cccs1 do in these assays?
Shiga inhibitor: 72*; Pf growth 96h: 5%; CHX counter: 42*; Pf growth 48h: 26%

Results for Cc1ccc(OCc2cc(C(=O)N(C)Cc3nccn3C)no2)cc1C ?
Shiga inhibitor: 20; Pf growth 96h: inconclusive; CHX counter: 22; Pf growth 48h: 0%

What do the screens show for `O=C(CN1N=C(c2ccc(Cl)cc2)CCC1=O)NCCN1CCc2ccccc2C1`?
Shiga inhibitor: -11; Pf growth 96h: 14%; CHX counter: -4; Pf growth 48h: -12%

What do the screens show for `O=C(Cc1ccccc1)Nc1ccc2c(c1)CCC2`?
Shiga inhibitor: 105*; Pf growth 96h: 35%; CHX counter: 39*; Pf growth 48h: 145%

What do the screens show for `COc1ccc(-c2nnc(-c3ccccc3O)o2)cc1`?
Shiga inhibitor: 63*; Pf growth 96h: -27%; CHX counter: 45*; Pf growth 48h: 15%

What do the screens show for `CC(C)c1csc(CN2CCCC(CNC(=O)c3cccc4ccccc34)C2)n1` (stereo not given)?
Shiga inhibitor: -4; Pf growth 96h: inconclusive; CHX counter: -2; Pf growth 48h: inconclusive

Source: PubChem BioAssay (National Center for Advancing Translational Sciences (NCATS))
